Reference: PubChem BioAssay AID1159580 (chemical genetic matrix, 2015)
Screen size: about 5,500 compounds; about 2,000 (36%) were called active. Another 18% or so got no clear call; they are omitted. Rule as the data show it: active = normalized growth mostly below about 0.91 (no sharp cut-off); inconclusive = no clear call, values can overlap the other calls; inactive = mostly above about 0.92. Some of the results follow.

Assay: chemical genetic growth profiling, strain panel (AID 1159580);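 also: tested at 20 µM; growth read once vehicle control cultures reached saturation at 30 °C; 1 = growth at the plate median or of vehicle wells; lower values mean less growth of the strain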
Settings: S. cerevisiae deletion strains, growth OD
[1] = locus YAL040C, strain CLN3, stronger effect = lower value
[2] = locus YCL061C, strain MRC1 (second series), stronger effect = lower value
[3] = locus YDR363W, strain ESC2, stronger effect = lower value
[4] = locus YER002W, strain NOP16, stronger effect = lower value
[5] = locus YNL175C, strain NOP13, stronger effect = lower value
[6] = locus YNL197C, strain WHI3, stronger effect = lower value
[7] = locus YNL224C, strain SQS1, stronger effect = lower value
[8] = locus YNL322C, strain KRE1, stronger effect = lower value
[9] = locus YOR083W, strain WHI5 (second series), stronger effect = lower value
[10] = locus YPL241C, strain CIN2, stronger effect = lower value

Measured: normalized growth

Brc1c(NC2=NCCN2)ccc2nccnc12
inactive: [1] 1.01 | [2] 1 | [3] 1 | [4] 1.01 | locus YGR229C, strain SMI1, stronger effect = lower value 1.01 | locus YMR307W, strain GAS1, stronger effect = lower value 0.994 | [5] 0.989 | [6] 0.981 | [7] 0.994 | [8] 1 | [9] 1 | [10] 1

CCN(CCCl)Cc1ccccc1Br
inactive: [1] 1.06 | [2] 0.994 | [3] 0.91 | [4] 1.04 | locus YJR075W, strain HOC1, stronger effect = lower value 0.994 | locus YNL153C, strain GIM3, stronger effect = lower value 1.02 | [5] 1 | [6] 1.02 | [7] 0.995 | [8] 0.974 | [9] 0.968 | [10] 0.999
